Screens from PubChem BioAssay.
LASV entry inh: blocks Lassa virus binding or cell entry | 18,000 tested, 4.1% active | Lassa virus pseudotyped entry inhibition, cell-based qHTS | Potency, µM (highest dose often 49.2 µM), inactives show at the highest dose activity change, negative = inhibition, usual class: inhibitors
MARV entry inh: blocks Marburg virus binding or cell entry. Marburg virus pseudotype entry/binding inhibition, cell-based. Potency, µM (top dose mostly 49.2 µM), for the others: top-dose activity change, negative = inhibition, usual class: inhibitors. 18,000 tested, 6.5% active. AID 720532
An asterisk follows results filed as active; u = inconclusive; x = no result shown; ! = not confirmed by another sample; [ ] = another dose, or the depositor's remark. An excerpt weighted towards active compounds, which were near 7.1% of everything screened. Calls come from the whole dose curve; tested in HEK293 cells. % is set by controls: 0 for no effect and ±100 for the full control effect; potency is the fitted concentration of half-maximal effect.

SMILES | LASV entry inh | MARV entry inh
COc1ccccc1C1CN(CCNC(=O)c2cnsn2)Cc2ccccc2O1 (centres undefined) | -5% | u
CCCCCCCCNCCS(=O)(=O)NCc1ccccc1OC | -8% | u
O=C(c1n[nH]c2c1CCCC2)N1CCOc2ccc(C(O)C3CCCCC3)cc2C1 (centres undefined) | 8.9µM* | 11µM*
CCCCCCCCCC=C[C@@H]1C[C@H]2C=CCO[P@@](=O)(O1)O2 | -4% | 12%
OC[C@H]1O[C@@H](n2cnc3c(NC4CCCC4)nc(Cl)nc32)[C@H](O)[C@@H]1O | -17% | 13%
COc1c(C2=CC(=O)N(C)C2=O)c2c(n1C)C(=O)c1ccccc1C2=O | -24% | 20µM*
Oc1ccc(/C=C\c2cc(O)cc(O)c2)cc1 | 10µM* | 11µM*
CC=COC(=O)N[C@@H](c1cccc(C)c1)[C@]1(C(=O)OCC)CCCC1=O | -17%[8.59 µM] | 13%[8.59 µM]
CC[C@@H]1CN2CCc3cc(OC)c(OC)cc3[C@H]2C[C@@H]1C[C@@H]1NCCc2cc(O)c(OC)cc21 | 0.35µM* | u
COC(=O)C1=C(C)NC(C)=C(C(=O)OCCSc2ccccc2)C1C (centres undefined) | 13µM* | u
C[C@H](N)[C@H](O)c1cccc(O)c1 | -3%[17.8 µM] | 1%[17.8 µM]
O=S1CCN(Cc2ccc(-c3ccc4ncnc(Nc5ccc(OCc6ccccc6)c(Cl)c5)c4c3)o2)CC1 | -36% | u
CCCCCC(=O)N1C[C@@H](n2cc(C3CC3)nn2)[C@H](O)C[C@H]1c1ccccc1 | 17% | -7%
CC1=CC(=O)c2ccccc2C1=O | u | 10µM*!
CCCCCCCCC(=O)NCc1ccc(O)c(OC)c1 | 0% | 5%
NC(=O)c1ncn(C2OC(CO)C(O)C2O)c1N (centres undefined) | 15% | 10%
COc1ccc2cc(CCC(C)=O)ccc2c1 | 50%[17.8 µM] | 54%[17.8 µM]
c1ccc2c(c1)Sc1ccccc1N2C[C@@H]1CN2CCC1CC2 | 3% | 12%
COc1cc(CN2CCC3(CCC(CNC(=O)c4ccccc4)O3)CC2)cc(OC)c1 (centres undefined) | -11% | 13µM*
Oc1cc(O)c2c(c1)OC(c1cc(O)c(O)c(O)c1)C(O)C2 (centres undefined) | 3% | u
CCCCCC(=O)N1C[C@H](O)[C@@H](n2cc(-c3ccc(F)cc3)nn2)C[C@H]1c1ccc(C)cc1 | -30% | u
c1ccc2c(c1)CCCc1cc(NCCN3CCOCC3)nnc1-2 | 24%[17.8 µM] | 5%[17.8 µM]
CCC(=O)Oc1ccc2c(c1)CC[C@@H]1[C@@H]2CC[C@]2(C)[C@@H](OC(=O)CC)CC[C@@H]12 | -19% | 1%
COc1cc2ncn(-c3cc(OCc4ccccc4C(F)(F)F)c(C(=O)N(C)C)s3)c2cc1OC | -17% | u
CO[C@H]1C[C@@H]2CC[C@@H](C)[C@@](O)(O2)C(=O)C(=O)N2CCCC[C@H]2C(=O)O[C@H](C(C)C[C@H]2CC[C@@H](O)[C@H](OC)C2)CC(=O)[C@H](C)/C=C(\C)[C@@H](O)[C@@H](OC)C(=O)[C@H](C)C[C@H](C)/C=C/C=C/C=C/1C (some centres undefined) | -21% | u
SMILES | LASV entry inh | MARV entry inh
Nc1nc(=S)c2[nH]cnc2[nH]1 | 2.8µM* | 3.2µM*
C[C@H]1O[C@@H](O[C@H]2[C@@H](O)C[C@H](O[C@H]3[C@@H](O)C[C@H](O[C@H]4CC[C@@]5(C)[C@H](CC[C@@H]6[C@@H]5C[C@@H](O)[C@]5(C)[C@@H](C7=CC(=O)OC7)CC[C@]65O)C4)O[C@@H]3C)O[C@@H]2C)C[C@H](O)[C@@H]1O | 4µM* | u
NS(=O)(=O)c1ccc(Nc2cc(-c3cccc(O)c3)[nH]n2)cc1 | 43% | 79%
CC(C)=CCN1C(=O)[C@]2(O[C@H](COc3ccccc3)CC3=C2CCC3)c2ccccc21 | -9%[8.59 µM] | -5%[8.59 µM]
COC(=O)CC=C[C@@H](C)[C@@H](Cc1ccccc1Br)OC | x | -4%[8.59 µM]
CC1(S(=O)(=O)O)CC(=O)c2ccccc2C1=O (centres undefined) | 25µM* | 14µM*
NC(=NCc1ccccc1)NC(=O)c1nc(Cl)c(N)nc1N | u | 25µM*!
C=C1C(=O)OC2C1CC/C(C)=C/CCC1(C)OC21 (centres undefined) | 11µM* | u
CCCCCN=c1ccn(Cc2ccccc2)c2ccccc12 | 20µM* | 14µM*
O=C1c2ccccc2C(=O)c2ccccc21 | 6% | 5%
CCS(=O)(=O)N1CCC[C@H]2CN3CCc4cc(OC)ccc4[C@@H]3C[C@@H]21 | -6% | 3%
C=CC(=O)N1[C@H](C(=O)OCC)CSCCS1(=O)=O | 5% | -8%
C=CC[C@@](C(C)=O)(C(=O)OC)[C@@H](NC(=O)OC)c1ccccc1 | -15%[8.59 µM] | -3%[8.59 µM]
